TIM10 inh: growth inhibitors of TIM10 yeast strain. inhibition, % at 10 µM. S. cerevisiae TIM10 strain growth, BacTiter-Glo luminescence, 24 h. AID 463195. hit rate 1.4% among 330,000;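 active = inhibition of 40% or more at the single tested concentration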;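 also: wild-type TIM10 isogenic control strain grown at permissive 25 °C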
NALP3 yeast inh: blocks the NALP3 inflammasome reconstituted in yeast. inhibition, % at 10 µM. Yeast reconstituted NLRP3/ASC/caspase-1, beta-gal luminescence, 24 h. AID 2825. hit rate 0.39% among 330,000;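 active = inhibition of 50% or more; inactive = inhibition below 50%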
SKKanGAS inh: blocks kanamycin growth of S. pyogenes SKKanGAS strain; BacTiter-Glo, 6 h; inhibition, % at 7.5 µM; AID 1662; hit rate 1.3% among 300,000;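 active = mean replicate score, as percent of positive control median, at least 50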;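 also: strain carries kanamycin resistance gene driven by streptokinase promoter and grows in 40 µg/ml kanamycin; loss of luminescence reflects streptokinase promoter inhibition or plain growth inhibition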
NALP1 inh: NALP1 inhibition; S. cerevisiae NALP1/ASC/caspase-1 growth, X-gal OD620, 72 h; inhibition, % at 10 µM; hit rate 0.61% among 280,000; AID 2071; in the data active = inhibition mostly above about 24%, no sharp cut-off; inactive = mostly below about 32%
tim23-1 inh: inhibits growth of tim23-1 mutant yeast | hit rate 1.3% among 330,000 | inhibition, % at 20 µM | S. cerevisiae tim23-1 growth, BacTiter-Glo luminescence, 24 h | AID 463212;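 active = growth inhibition of the mutant yeast at or above 50%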;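 also: temperature-sensitive mutant grown at 25 °C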
tim10-1 inh: tim10-1 yeast growth inhibition. inhibition, % at 20 µM. S. cerevisiae tim10-1 ts strain growth, BacTiter-Glo, 24 h. hit rate 2.2% among 330,000;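 active = inhibition of at least 40%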;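 also: mutant grown at 25 °C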
tim10-1 conf: tim10-1 yeast growth inhibition, confirmed | shares compounds with tim10-1 inh | S. cerevisiae tim10-1 ts strain growth, BacTiter-Glo, 24 h | inhibition, % at 20 µM | hit rate 56% among 7,400 | AID 463213;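 active = inhibition of yeast growth at or above a set limit in either of two repeat tests at 20 µM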;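 also: tim10-1 mutant grown at permissive 25 °C to find synthetic lethal compounds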
Numbers stand for hits; - = inactive; . = no result given; ! = not active in a repeat. Only some compounds are listed: those with a hit (about 4.9% of all), similar ones and a draw of the others.

SMILES	TIM10 inh	NALP3 yeast inh	SKKanGAS inh	NALP1 inh	tim23-1 inh	tim10-1 inh	tim10-1 conf
Clc1nc(-c2ccccc2)cc(-c2ccccc2)n1	-	-	-	-	-	43.0	-
COc1cccc(Nc2ncnc3c2cnn3-c2cccc(C)c2)c1	-	-	-	-	-	-	.
Cc1ccc(/C=C/C(=O)c2c(C)cc(C)[nH]c2=O)cc1	-	-	-	-	-	43	38
Cc1cc(-c2[nH]nc3c2C(c2ccsc2)C(C#N)=C(N)O3)c(C)s1 (stereo not given)	-	-	-	-	-	47	44
CCN(CC(=O)NCc1cccs1)S(=O)(=O)c1ccccc1Cl	-	-	-	.	-	-	.
O=C(c1ccco1)N1c2ccccc2Sc2ccccc21	-	-	-	-	-	-	.
C/C(=N\OC(=O)Nc1ccc(Cl)cc1)c1ncc(C(F)(F)F)cc1N1CCOCC1	-	-	-	-	-	-	.
Cc1ccccc1NS(=O)(=O)c1cc(C(=O)NCCC2=CCCCC2)ccc1C	-	-	-	-	-	40	-
C=CCC(O)(CC=C)C(C)N (stereo not given)	-	-	-	-	-	-	.
COc1ccc(CC(=O)O/N=C(\N)Cc2ccc([N+](=O)[O-])cc2)cc1	-	-	-	.	-	43	63
CCOc1ccc2nc(NCCCNS(=O)(=O)c3ccccc3)c(C#N)cc2c1	-	-	-	-	-	42	-
CN(CC(=O)Nc1cccc(F)c1)CC(=O)N1CCCCC1	-	-	.	.	-	-	.
COCC(=O)Nc1sc2c(c1C(=O)OC)C(C(=O)OC)CC2 (stereo not given)	-	-	-	-	-	43	-
O=C(NNC(=S)Nc1ccc(Cl)cc1)c1ccccc1OC(F)F	-	-	-	-	-	42.5	39.3
O=C(Nc1nc(-c2cc(F)ccc2F)cs1)C1=NN(c2ccccc2)C(=O)CC1	-	-	-	-	-	45	-
CCc1ccc(C2=NNC(=Nc3cccc(S(=O)(=O)N(C)C)c3)SC2)cc1	-	-	-	.	-	-	.
C=CCNC(=O)/C(C#N)=C/c1ccc2c(c1)OCCO2	-	-	-	-	-	43	-
O=C(CSc1nc2ccccc2c(=O)n1-c1ccc(F)cc1F)Nc1ccc2c(c1)CCC2	-	-	-	-	-	-	.
O=C(CNC(=S)N(Cc1ccccc1)Cc1ccccc1F)NCc1ccccc1	-	-	-	-	-	-	.
CC(C)OC(=O)CSc1nc(N)c(C#N)c(-c2cccs2)c1C#N	-	-	-	-	-	-	.
Cc1cc(/C=C2/SC(=S)N(c3cccc(C(F)(F)F)c3)C2=O)c(C)n1-c1cccnc1	-	-	-	.	-	50	-
CCCc1nnc(NC(=O)C2CC(=O)N(C3CCCC3)C2)s1 (stereo not given)	-	-	-	-	-	-	.
CCOCCn1ccc2c(OCC(=O)NCCc3ccc(OC)c(OC)c3)cccc2c1=O	-	-	-	.	-	-	.
CCCC(=O)Nc1nc2ccc(OCC)cc2s1	-	-	-	-	-	42	-
S=c1[nH]nc(-c2ccco2)n1/N=C/C=C/c1ccccc1	-	-	-	-	-	41	30
SMILES	TIM10 inh	NALP3 yeast inh	SKKanGAS inh	NALP1 inh	tim23-1 inh	tim10-1 inh	tim10-1 conf
CCCCN1/C(=C/c2ccc3ccccc3[n+]2CC)Sc2ccccc21	-	-	-	-	-	60	57
Cc1ccc(C(C)C)c(OCC(=O)NNC(=O)CC2OC(=O)c3ccccc32)c1 (stereo not given)	-	-	-	.	-	-	.
COc1ccc(C(=O)NCCc2nc3cc([N+](=O)[O-])ccc3n2C)cc1	-	-	-	-	-	54.6	38.0
O=C(NC1CCC(=O)N(CCSc2ccccc2)CC1)OCc1ccccc1 (stereo not given)	-	-	-	-	-	48.2	-
NS(=O)(=O)c1cccc(NC(=O)COC(=O)CCC(=O)c2cccs2)c1	-	-	.	.	-	-	.
Oc1ccccc1-c1csc(-c2ccccc2)n1	-	-	-	-	-	46.3	37.1
Clc1cccc(Cl)c1CO/N=C/c1c(-c2ccccc2)nc2n1CCS2	-	-	-	-	-	-	.
COc1ccc(C(CNC(=O)c2cc(C)oc2C)N2CCOCC2)cc1 (stereo not given)	-	-	-	-	-	45	-
CCOc1ccc(OCCn2nnc3ccccc3c2=O)cc1	-	-	-	-	-	-	.
c1ccc(-c2nnc3ccc(N4CCC5(CC4)OCCO5)nn23)cc1	-	-	-	-	-	43.1	-
Cc1ccc(-c2cc(=O)[nH][nH]2)c(C)c1	-	-	-	-	-	44	-
COc1cccc(CNc2ccc(N3CCCCC3)cc2)c1OC	-	-	.	-	-	-	.
CC(=O)Nc1ccc(NC(=O)CN(c2cc(Cl)ccc2Cl)S(C)(=O)=O)cc1	-	-	-	-	-	-	.
CS(=O)(=O)c1nc(-c2ccc(F)cc2)cc(C(F)(F)F)n1	.	.	-	-	.	.	.
Cc1ccc(C(=O)ONc2ccc(N=NC(=O)c3ccccc3O)cc2)cc1	-	-	-	42	-	43	-
COCCN(CC(=O)Nc1cccc(C)c1C)C(=O)c1ccc(S(=O)(=O)N2CCOCC2)cc1	-	-	.	.	-	-	.
Cn1c(=O)n(Cc2ccc(F)cc2)c(=O)c2c1nc1n2CCCN1C1CCCCC1	-	-	-	-	-	48	-
COc1cc(NC(=O)CCN2CC(C)OC(C)C2)cc(OC)c1 (stereo not given)	-	-	-	-	-	-	.
CCOC(=O)C1CCCN(C(=O)Cn2sc3nc(C)cc(C)c3c2=O)C1 (stereo not given)	-	-	-	-	-	40.6	-
Cc1ccc(/C=C(\C#N)c2nn(-c3ccccc3)c(N)c2C#N)cc1	-	-	-	-	-	40	-
COc1cc(/C=C/c2nnc3c4ccccc4ncn23)cc(OC)c1OC	-	-	-	-	-	44	-
O=C(Cn1c(NCCCO)nc2ccccc21)c1ccc(Cl)cc1Cl	-	-	-	-	-	-	.
Cc1ccccc1-n1c(SCC(=O)Nc2ccccc2)nc2nc3c(cc2c1=O)CCCC3	-	-	-	-	-	43.7	-
O=C(O)c1cccc(S(=O)(=O)N2CCN(c3ccccn3)CC2)c1	-	-	-	-	-	-	.
NC(=O)Nc1ccc(Cl)cc1	-	-	-	.	-	-	.
CCOc1c(OC(C)=O)ccc(/C=C/c2ccc3cccc(OC)c3n2)c1[N+](=O)[O-]	-	-	-	-	-	-	.
Cc1ccc(-c2[nH]nc3c2C(C)C(C#N)=C(N)O3)cc1 (stereo not given)	-	-	-	-	-	40	32
Cc1ccc(C(=O)N/N=C(/CC(=O)c2cccs2)C(F)(F)F)cc1	-	-	-	-	-	47	29
CCOc1ccc(Cl)cc1S(=O)(=O)N1CCN(c2ccc(C)c(C)c2)CC1	-	-	-	-	-	-	.
